Measured values from PubChem BioAssay (NCI).
This is part of a sample that, as a whole, favours compounds with a hit. Of some 79,000 tested, about 15% had one in any assay. A number with no mark means an inactive call. Calls of active or inactive are those of the source. No stated cut-off is given here; in the data, active means growth inhibition above about 70%; inactive means the rest.

What was measured:
[1] = NCI Yeast Anticancer Drug Screen. Data for the rad50 strain (AID 155);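 further: 0% = growth of vehicle-only cultures of the same strain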; conditions: S. cerevisiae rad50 strain growth inhibition, active compounds read high
Method in brief: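 DNA repair mutant yeast, compound exposure, growth read-out; inhibition is taken relative to vehicle.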

[2] = NCI Yeast Anticancer Drug Screen. Data for the mec2-1 strain (AID 157); conditions: S. cerevisiae mec2-1 strain, active compounds read high
Method in brief: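 Test agents were screened against the mec2-1 yeast strain, with defined DNA repair or cell cycle alteration. Growth was scored as inhibition against vehicle-only controls.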

[3] = NCI Yeast Anticancer Drug Screen. Data for the sgs1 mgt1 strain (AID 161);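 further: 0% = growth of cultures given vehicle only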; conditions: S. cerevisiae sgs1 mgt1 strain, active compounds read high
Method in brief: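 Test agents were incubated with a DNA-repair-mutant yeast strain. Growth was then read and compared against vehicle-treated controls.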

[4] = NCI Yeast Anticancer Drug Screen. Data for the cln2 rad14 strain (AID 165);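 further: 0% = growth equal to vehicle treated cultures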; conditions: S. cerevisiae cln2 rad14 strain, active compounds read high
Method in brief: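 Growth of compound-exposed yeast (cln2 rad14 genotype) measured and expressed as inhibition relative to vehicle.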

[5] = NCI Yeast Anticancer Drug Screen. Data for the bub3 strain (AID 167); conditions: S. cerevisiae bub3 mutant strain, active compounds read high
Method in brief: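 In this screen, a yeast mutant lacking normal mitotic checkpoint function is challenged with compound. Relative growth versus vehicle gives the inhibition value.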

[6] = NCI Yeast Anticancer Drug Screen. Data for the mlh1 rad18 strain (AID 175); conditions: S. cerevisiae mlh1 rad18 strain growth inhibition, active compounds read high
Method in brief: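 In this whole-cell yeast screen, a strain with altered DNA damage repair is challenged with compound, and its growth is measured against matched vehicle-treated controls.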

[7] = at 5.0 µM (retest, dose inferred, filed as 0.5)
[8] = at 50.0 µM (retest, dose inferred, filed as 5.0)

With `CCOc1ccccc1/C=C1\C=Nc2ccccc21` the growth inhibition [1, 7] was 6%, the growth inhibition [1, 8] was -16% and the growth inhibition ([1]; at 50.0 µM) was 11.8%. The growth inhibition [2, 7] was -16%, the growth inhibition [2, 8] was 8% and the growth inhibition ([2]; at 50.0 µM) was 16.1%. For the same molecule, the growth inhibition [3, 7] was -6%, the growth inhibition [3, 8] was 0% and the growth inhibition ([3]; at 50.0 µM) was 16.2%. It also gave a growth inhibition [4, 7] of 25%, a growth inhibition [4, 8] of 16% and a growth inhibition ([4]; at 50.0 µM) of 7.65%. For the same molecule, the growth inhibition [5, 7] was 8%, the growth inhibition [5, 8] was 15% and the growth inhibition ([5]; at 50.0 µM) was 24.7%. For the same molecule, the growth inhibition [6, 7] was -10%, the growth inhibition [6, 8] was -17% and the growth inhibition ([6]; at 50.0 µM) was 6.35%.
With `CCCn1cnc2c(SCc3ccc(Cl)cc3Cl)nc(N)nc21` the growth inhibition [1, 7] was 12%, the growth inhibition [1, 8] was 14% and the growth inhibition ([1]; at 50.0 µM) was 97.1% (active). For the same molecule, the growth inhibition [2, 7] was 12%, the growth inhibition [2, 8] was 12% and the growth inhibition ([2]; at 50.0 µM) was 97.2% (active). The growth inhibition [3, 7] was 13%, the growth inhibition [3, 8] was 15% and the growth inhibition ([3]; at 50.0 µM) was 97% (active). The growth inhibition [4, 7] was 12%, the growth inhibition [4, 8] was -9% and the growth inhibition ([4]; at 50.0 µM) was 97.2% (active). The growth inhibition [5, 7] was 13%, the growth inhibition [5, 8] was 16% and the growth inhibition ([5]; at 50.0 µM) was 97.5% (active). The growth inhibition [6, 7] was 11%, the growth inhibition [6, 8] was 12% and the growth inhibition ([6]; at 50.0 µM) was 95.7% (active).
In the case of `O=c1ccn(C2OC(COC(c3ccccc3)(c3ccccc3)c3ccccc3)C(O)C2O)c(=O)[nH]1` (stereo not given), the growth inhibition [1, 7] is reported as 34%, the growth inhibition [1, 8] is reported as 98% (active) and the growth inhibition ([1]; at 50.0 µM) is reported as 90.8% (active). For the same molecule, the growth inhibition [2, 7] was 27%, the growth inhibition [2, 8] was 99% (active) and the growth inhibition ([2]; at 50.0 µM) was 92.9% (active). The growth inhibition [3, 7] was 25%, the growth inhibition [3, 8] was 99% (active) and the growth inhibition ([3]; at 50.0 µM) was 93.3% (active). The growth inhibition [4, 7] was 30%, the growth inhibition [4, 8] was 98% (active) and the growth inhibition ([4]; at 50.0 µM) was 92.4% (active). For the same molecule, the growth inhibition [5, 7] was 38%, the growth inhibition [5, 8] was 98% (active) and the growth inhibition ([5]; at 50.0 µM) was 91.8% (active). For the same molecule, the growth inhibition [6, 7] was 31%, the growth inhibition [6, 8] was 98% (active) and the growth inhibition ([6]; at 50.0 µM) was 90.3% (active).
With `CCCC/C=C(/CCCNCCc1ccccc1)[Si](C)(C)C` the growth inhibition [1, 7] was 88% (active), the growth inhibition [1, 8] was 98% (active) and the growth inhibition ([1]; at 50.0 µM) was 90.4% (active). For the same molecule, the growth inhibition [2, 7] was 90% (active), the growth inhibition [2, 8] was 99% (active) and the growth inhibition ([2]; at 50.0 µM) was 93% (active). The growth inhibition [3, 7] was 98% (active), the growth inhibition [3, 8] was 99% (active) and the growth inhibition ([3]; at 50.0 µM) was 93.4% (active). For the same molecule, the growth inhibition [4, 7] was 89% (active), the growth inhibition [4, 8] was 99% (active) and the growth inhibition ([4]; at 50.0 µM) was 91.5% (active). The growth inhibition [5, 7] was 98% (active), the growth inhibition [5, 8] was 99% (active) and the growth inhibition ([5]; at 50.0 µM) was 91.5% (active). The growth inhibition [6, 7] was 97% (active), the growth inhibition [6, 8] was 99% (active) and the growth inhibition ([6]; at 50.0 µM) was 90.9% (active).
For `CCCCCCc1ccc(O)c(Cl)c1`, the growth inhibition [1, 7] was 0%, the growth inhibition [1, 8] was 28% and the growth inhibition ([1]; at 50.0 µM) was 98.8% (active). For the same molecule, the growth inhibition [2, 7] was 0%, the growth inhibition [2, 8] was 15% and the growth inhibition ([2]; at 50.0 µM) was 94% (active). The growth inhibition [3, 7] was -1%, the growth inhibition [3, 8] was 15% and the growth inhibition ([3]; at 50.0 µM) was 77.3% (active). It also gave a growth inhibition [4, 7] of -4%, a growth inhibition [4, 8] of -3% and a growth inhibition ([4]; at 50.0 µM) of 44.1%. The growth inhibition [5, 7] was -5%, the growth inhibition [5, 8] was -8% and the growth inhibition ([5]; at 50.0 µM) was 57.4%. The growth inhibition [6, 7] was 0%, the growth inhibition [6, 8] was 19% and the growth inhibition ([6]; at 50.0 µM) was 89.6% (active).
With `c1ccc2cc3c(ccc4cccc[n+]43)cc2c1` the growth inhibition [1, 7] was 17%, the growth inhibition [1, 8] was 28% and the growth inhibition ([1]; at 50.0 µM) was 34.3%. For the same molecule, the growth inhibition [2, 7] was 20%, the growth inhibition [2, 8] was 52% and the growth inhibition ([2]; at 50.0 µM) was 18%. For the same molecule, the growth inhibition [3, 7] was 23%, the growth inhibition [3, 8] was 53% and the growth inhibition ([3]; at 50.0 µM) was 35.6%. For the same molecule, the growth inhibition [4, 7] was 30%, the growth inhibition [4, 8] was 29% and the growth inhibition ([4]; at 50.0 µM) was 71.5% (active). For the same molecule, the growth inhibition [5, 7] was -4%, the growth inhibition [5, 8] was 8% and the growth inhibition ([5]; at 50.0 µM) was 27.7%. For the same molecule, the growth inhibition [6, 7] was 10%, the growth inhibition [6, 8] was 45% and the growth inhibition ([6]; at 50.0 µM) was 29.9%.
For `Nc1ccc2c(c1)[nH]c(=O)c1ccc(Cl)cc12`, the growth inhibition [1, 7] was -63%, the growth inhibition [1, 8] was 94% (active) and the growth inhibition ([1]; at 50.0 µM) was 98.2% (active). The growth inhibition [2, 7] was -32%, the growth inhibition [2, 8] was 82% (active) and the growth inhibition ([2]; at 50.0 µM) was 90.5% (active). For the same molecule, the growth inhibition [3, 7] was -32%, the growth inhibition [3, 8] was 83% (active) and the growth inhibition ([3]; at 50.0 µM) was 93.1% (active). For the same molecule, the growth inhibition [4, 7] was -30%, the growth inhibition [4, 8] was 85% (active) and the growth inhibition ([4]; at 50.0 µM) was 92.5% (active). The growth inhibition [5, 7] was -52%, the growth inhibition [5, 8] was 91% (active) and the growth inhibition ([5]; at 50.0 µM) was 78.9% (active). The growth inhibition [6, 7] was -56%, the growth inhibition [6, 8] was 93% (active) and the growth inhibition ([6]; at 50.0 µM) was 97% (active).
With `Oc1ccc2c(c1)OCC1c3ccccc3OC21` (stereo not given) the growth inhibition [1, 7] was 24%, the growth inhibition [1, 8] was 71% (active) and the growth inhibition ([1]; at 50.0 µM) was 76.7% (active). For the same molecule, the growth inhibition [2, 7] was 38%, the growth inhibition [2, 8] was 78% (active) and the growth inhibition ([2]; at 50.0 µM) was 64.3%. The growth inhibition [3, 7] was 28%, the growth inhibition [3, 8] was 73% (active) and the growth inhibition ([3]; at 50.0 µM) was 66.3%. For the same molecule, the growth inhibition [4, 7] was 23%, the growth inhibition [4, 8] was 56% and the growth inhibition ([4]; at 50.0 µM) was 50.1%. The growth inhibition [5, 7] was 37%, the growth inhibition [5, 8] was 89% (active) and the growth inhibition ([5]; at 50.0 µM) was 75% (active). For the same molecule, the growth inhibition [6, 7] was 50%, the growth inhibition [6, 8] was 88% (active) and the growth inhibition ([6]; at 50.0 µM) was 76.7% (active).
In the case of `Nc1cccc2c1C(=O)c1ccc(Cl)cc1C2=O`, the growth inhibition [1, 7] is reported as 69%, the growth inhibition [1, 8] is reported as 81% (active) and the growth inhibition ([1]; at 50.0 µM) is reported as 93.7% (active). For the same molecule, the growth inhibition [2, 7] was 18%, the growth inhibition [2, 8] was 34% and the growth inhibition ([2]; at 50.0 µM) was 71.8% (active). For the same molecule, the growth inhibition [3, 7] was 4%, the growth inhibition [3, 8] was 61% and the growth inhibition ([3]; at 50.0 µM) was 55%. For the same molecule, the growth inhibition [4, 7] was 0%, the growth inhibition [4, 8] was 6% and the growth inhibition ([4]; at 50.0 µM) was -17.6%. The growth inhibition [5, 7] was 12%, the growth inhibition [5, 8] was 39% and the growth inhibition ([5]; at 50.0 µM) was 85.4% (active). It also gave a growth inhibition [6, 7] of 15%, a growth inhibition [6, 8] of 60% and a growth inhibition ([6]; at 50.0 µM) of 44.8%.
For `CN(C)CCC(=O)N1C/C(=C\c2ccc(Cl)c(Cl)c2)C(=O)/C(=C/c2ccc(Cl)c(Cl)c2)C1`, the growth inhibition [1, 7] was 98% (active), the growth inhibition [1, 8] was 97% (active) and the growth inhibition ([1]; at 50.0 µM) was 91.7% (active). The growth inhibition [2, 7] was 99% (active), the growth inhibition [2, 8] was 98% (active) and the growth inhibition ([2]; at 50.0 µM) was 89.8% (active). For the same molecule, the growth inhibition [3, 7] was 99% (active), the growth inhibition [3, 8] was 97% (active) and the growth inhibition ([3]; at 50.0 µM) was 88.2% (active). For the same molecule, the growth inhibition [4, 7] was 98% (active), the growth inhibition [4, 8] was 98% (active) and the growth inhibition ([4]; at 50.0 µM) was 90% (active). For the same molecule, the growth inhibition [5, 7] was 99% (active), the growth inhibition [5, 8] was 98% (active) and the growth inhibition ([5]; at 50.0 µM) was 91.3% (active). The growth inhibition [6, 7] was 99% (active), the growth inhibition [6, 8] was 97% (active) and the growth inhibition ([6]; at 50.0 µM) was 88.9% (active).
